Experimental data: PubChem BioAssay (NCATS)
Inconclusive results are not listed. Activity calls are given as the source filed them. Calls come from the whole dose curve; as a rule, active = well fitted curve in the direction sought with a large enough effect; inconclusive = small, poorly fitted or top-dose-only effect, or another doubt; inactive = no such curve, though single readings can be large; an effect the other way counts as inactive or inconclusive.

Legend:
[1] = Cellular Toxicity (caspase-3) N2a (AID 665); conditions: N2a cells, luminescence, normalized: DMSO 0%, 10 µM staurosporine 100%; at 92.2 µM (top of the series);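 note: compound exposure lasted 16 h at 37 °C before readout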
Summary of the method: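 Mouse N2a neuroblastoma cells (1500/well) were treated with compounds for 16 h at 37 °C, then caspase-3/7 activity was read by Caspase-Glo luminescence after 1 h at room temperature. Data were normalized to DMSO and 10 uM staurosporine; AC50 from Hill fits.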

[2] = Cellular Toxicity (caspase-3) NIH 3T3 (AID 666);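 note: caspase signal read after 16 h compound exposure; 0% = DMSO basal and 100% = 100 µM tamoxifen stimulation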
Summary of the method: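 Mouse NIH 3T3 fibroblasts (1000 cells/well) were treated with compound for 16 hr at 37°C in complete medium; caspase-3/7 activity was read by Caspase-Glo luminescence. Normalized to DMSO and 100 uM tamoxifen; AC50 from Hill fits.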

[3] = Cellular Toxicity (caspase-3) Renal Proximal Tubule (AID 667); conditions: renal proximal tubule cells; at 91.7 µM (top of the series), primary cells freshly taken from rat, solvent-only wells 0%, staurosporine 100% unless noted;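 note: cells exposed to compound for 16 hours at 37 °C before detection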
Summary of the method: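 AC50 derived by standard Hill fit of concentration-response data, normalized between DMSO basal and 10 uM staurosporine as 100% stimulation. Cells: primary rat kidney proximal tubule, 16 h treatment at 37 °C.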

[4] = target: Cytochrome P450 3A4 (Homo sapiens) (UniProt P08684); assay: qHTS Assay for Activators of Cytochrome P450 3A4 (AID 885); note: nearly all actives have a fitted effect of over 65% in size
Cytochrome P450 3A4 (Homo sapiens), sequence (P08684 whole entry, looked up): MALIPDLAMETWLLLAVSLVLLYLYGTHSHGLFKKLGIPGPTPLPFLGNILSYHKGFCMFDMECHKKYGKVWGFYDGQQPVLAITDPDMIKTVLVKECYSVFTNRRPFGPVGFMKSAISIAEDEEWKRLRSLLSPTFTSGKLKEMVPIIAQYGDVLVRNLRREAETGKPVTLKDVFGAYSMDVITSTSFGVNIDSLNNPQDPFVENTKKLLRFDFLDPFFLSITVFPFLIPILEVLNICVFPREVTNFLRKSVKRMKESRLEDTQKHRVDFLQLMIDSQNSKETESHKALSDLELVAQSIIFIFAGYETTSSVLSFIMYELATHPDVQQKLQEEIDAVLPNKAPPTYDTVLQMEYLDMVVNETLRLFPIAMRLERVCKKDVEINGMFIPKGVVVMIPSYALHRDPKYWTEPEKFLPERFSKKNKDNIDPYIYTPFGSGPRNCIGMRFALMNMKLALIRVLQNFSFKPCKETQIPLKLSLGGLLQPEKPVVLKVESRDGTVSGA
Summary of the method: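 20nM CYP3A4 + 25uM Luciferin-PPXE (=KM), 200mM KPO4; cpd 10 min RT; NADPH regen, 60 min RT; stop w/ detection buffer, 20 min; luminescence. Normalized to 57 uM ketoconazole.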

[5] = MultiTox-Fluor Cytotoxicity Assay - LYMP1-001 - Dead Cells (AID 946);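 note: 0% = DMSO and 100% = tetraoctylammonium bromide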
Summary of the method: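 AC50 from Hill fit of concentration-response; data normalized to DMSO (basal) and 15 uM tetraoctylammonium bromide (100%). LYMP1-001 lymphoblastoid cells, 2500/well, 16 hr compound at 37 C; dead-cell protease fluorescence, Ex/Em 485/520.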

[6] = MultiTox-Fluor Cytotoxicity Assay - LYMP1-001 - Live Cells (AID 947);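 note: 0% = DMSO only and full inhibition = tetraoctylammonium bromide control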
[7] = Cell Viability - LYMP1-002 - Assay at 16 hr (AID 948);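 note: 0% = DMSO alone and full effect = 92 µM tetraoctylammonium bromide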
Summary of the method: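 Seed 2500 LYMP1-002 cells per well in complete medium and hold 5 hr at 37 C. Add compound across a concentration series and incubate 16 hr at 37 C. Add CellTiter-Glo, wait 30 min at room temperature, read luminescence.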

[8] = MultiTox-Fluor Cytotoxicity Assay - LYMP1-002 - Live Cells (AID 955); note: % is set by controls: 0 for no effect and ±100 for the full control effect
Summary of the method: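 Human lymphoblastoid LYMP1-002 cells, 2500/well in complete medium, rested 5 hr at 37 C, then exposed to compounds for 16 hr at 37 C. Live-cell protease cleavage of GF-AFC read by fluorescence (Ex/Em 405/510) after 60 min at room temperature; AC50 from Hill fits.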

[9] = MultiTox-Fluor Cytotoxicity Assay - LYMP1-002 - Dead Cells (AID 960);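 note: 0% = DMSO and 100% = tetraoctylammonium bromide; nearly all actives have a fitted effect of over 60% in size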
Summary of the method: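 Human lymphoblastoid cells (LYMP1-002), 2500/well in complete medium, were exposed to compounds for 16 hr at 37 C. Dead-cell protease activity was read as bis-AAF-R110 fluorescence (Ex/Em 485/520), normalized to DMSO and 15 uM tetraoctylammonium bromide; AC50 from Hill fits.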

[10] = MultiTox-Fluor Cytotoxicity Assay - LYMP1-003 - Dead Cells (AID 961);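 note: 0% = DMSO and 100% = tetraoctylammonium bromide; nearly all actives have a fitted effect of over 70% in size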
Summary of the method: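 Human lymphoblastoid LYMP1-003 cells (2500/well) were treated with compounds for 16 hr at 37 C in complete medium. Dead-cell protease release was read by bis-AAF-R110 fluorescence (Ex/Em 485/520). AC50 came from Hill fits, normalized to DMSO and 15 uM tetraoctylammonium bromide.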

[11] = Cell Viability - LYMP1-003 - Assay at 40 hr (AID 964); note: % is set by controls: 0 for no effect and ±100 for the full control effect; nearly all actives have a fitted effect of over 60% in size
Summary of the method: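 Human lymphoblastoid LYMP1-003 cells, 2500/well in complete medium, rested 5 hr at 37 C, then exposed to compounds for 40 hr at 37 C. Viability read as intracellular ATP by CellTiter-Glo luminescence; AC50 from Hill fits of concentration-response data.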

[12] = Cell Viability - LYMP2-003 (AID 965);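 note: cells exposed to compounds for 24 h before reading; 0% = DMSO only and full effect = 92 µM tetraoctylammonium bromide; nearly all actives have a fitted effect of over 50% in size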
Summary of the method: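 Seed 2500 lymphoblastoid cells/well; incubate 5 hr, 37 C; add compounds; incubate 24 hr, 37 C; add CellTiter-Glo, 30 min RT; read luminescence. AC50 from Hill fit.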

[13] = Cell Viability - LYMP2-004 (AID 966);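 note: plate controls were DMSO only for no effect and tetraoctylammonium bromide control for full effect; nearly all actives have a fitted effect of over 65% in size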
Summary of the method: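 Human lymphoblastoid cells (2500/well) in complete medium were treated with compounds for 24 hr at 37 C, then intracellular ATP was measured by CellTiter-Glo luminescence. AC50 values came from Hill-equation fits of concentration-response data.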

[14] = Cell Viability - LYMP2-005 (AID 967);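 note: plate controls were DMSO only for no effect and 92 µM tetraoctylammonium bromide control for full effect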
Summary of the method: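 Acute cytotoxicity is scored as a concentration-dependent drop in intracellular ATP in human lymphoblastoid LYMP2-005 cells after 24 h compound treatment. ATP is quantified by luciferase luminescence, and AC50 is derived by Hill-equation modelling.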

[15] = Cell Viability - LYMP2-009 (AID 968);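 note: 0% = DMSO alone and the full-kill end = tetraoctylammonium bromide at 92 µM; nearly all actives have a fitted effect of over 55% in size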
[16] = Cell Viability - LYMP2-011 (AID 969);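 note: 0% = DMSO only and full inhibition = 92 µM tetraoctylammonium bromide; nearly all actives have a fitted effect of over 60% in size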
Summary of the method: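 Human lymphoblastoid cells (2500/well) were plated in complete medium, preincubated 5 hr at 37 C, then exposed to compounds for 24 hr at 37 C. Intracellular ATP was read by CellTiter-Glo luminescence, and AC50 came from Hill-equation concentration-response fits.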

[17] = Cell Viability - LYMP2-013 (AID 970);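 note: 0% = DMSO only and full inhibition = tetraoctylammonium bromide control; nearly all actives have a fitted effect of over 55% in size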
Summary of the method: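 Human lymphoblastoid cells, 2500/well, were preincubated 5 hr at 37 C, then treated with compounds for 24 hr at 37 C in complete medium. Intracellular ATP was read by CellTiter-Glo luminescence; AC50 from Hill-equation fits of concentration-response data.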

[18] = Cell Viability - LYMP2-015 (AID 971);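 note: 0% = DMSO only and full effect = 92 µM tetraoctylammonium bromide; nearly all actives have a fitted effect of over 55% in size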
Summary of the method: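 Human lymphoblastoid cells (2500/well) in complete medium were preincubated 5 hr at 37 C, then compound-treated 24 hr at 37 C. Intracellular ATP was read by CellTiter-Glo luminescence after 30 min at room temperature; AC50 came from Hill-equation concentration-response fits.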

[19] = Cell Viability - LYMP2-017 (AID 972); note: % is set by controls: 0 for no effect and ±100 for the full control effect; nearly all actives have a fitted effect of over 55% in size
Summary of the method: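 Human lymphoblastoid cells (2500/well) were seeded in complete medium, held 5 hr at 37 C, then exposed to compounds for 24 hr at 37 C. Intracellular ATP was read by CellTiter-Glo luminescence after 30 min at room temperature, with AC50 values from Hill-equation fits.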

[20] = Cell Viability - LYMP2-019 (AID 973)
Summary of the method: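 Human lymphoblastoid cells were seeded at 2500 cells/well, preincubated 5 hr at 37 C, then exposed to compounds for 24 hr at 37 C in complete medium. Intracellular ATP was measured by CellTiter-Glo luminescence; AC50 from Hill fits.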

[21] = Cell Viability - LYMP2-021 (AID 974)
Summary of the method: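 Human lymphoblastoid cells (2500/well) were preincubated 5 hr at 37 C, then exposed to compounds for 24 hr at 37 C in complete medium. Intracellular ATP was read by CellTiter-Glo luminescence; AC50 came from Hill-equation fits of concentration-response data.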

[22] = Cell Viability - LYMP2-023 (AID 975)
Summary of the method: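 Human lymphoblastoid cells (2500/well) were preincubated 5 hr at 37 C, then exposed to compounds for 24 hr at 37 C in complete medium. Cellular ATP was read by CellTiter-Glo luminescence, and AC50 came from Hill-equation fits.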

[23] = Cell Viability - LYMP2-025 (AID 976);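 note: plate controls were DMSO only for no effect and tetraoctylammonium bromide control for full effect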
Summary of the method: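 Human lymphoblastoid LYMP2-025 cells (2500/well) were pre-incubated 5 hr at 37 C, then treated with compounds for 24 hr at 37 C in complete medium. Viability was read as intracellular ATP by CellTiter-Glo luminescence; AC50 from Hill fits.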

S=C=Nc1cccc2ccccc12
inactive: caspase-3 activation [1] 0.808% | outcome [2] | caspase-3 activation [3] -4.28% | Potency [4] | Potency [5] | Potency [6] | Potency [7] | outcome [8] | Potency [9] | Potency [10] | Potency [11] | Potency [12] | Potency [13] | Potency [14] | Potency [15] | Potency [16] | Potency [17] | Potency [18] | Potency [19] | Potency [20] | Potency [21] | Potency [22] | Potency [23]
